The source of these data is PubChem BioAssay (NCI).

Structures are written as SMILES. Values joined by “and” are separate entries in the source; they are usually repeats but may differ in a detail not shown here. Identical values can stand only once. The panel holds about 83,000 compounds, 20% with a hit somewhere; the sample as a whole holds those more often.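 How to read the values: 0–100, growth inhibition (40 = 60% inhibited); 0, no net growth; -100 to 0, cell death (-40 = 40% of starting cells died; -100 = all dead).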 Active and inactive are the calls of the source. Rule for the calls: active = growth percent below 10; inactive = the rest. Where a SMILES comes first, the peptide text is derived from it. The star is where a group is joined. Trt = c1ccc(C(c2ccccc2)(c2ccccc2)*)cc1; Cbz = O=C(OCc1ccccc1)*

The assay concerns T-47D breast. Kind of assay: NCI-60 one-dose screen, 48 h (100 = growth as untreated, 0 = no growth, -100 = all killed). The following applies: 10 µM unless noted.
In the case of `COc1cc(/C=C/C(C)=O)ccc1O`, the growth was 97.2% (inactive) and 106% (inactive).
Under `CC(C)(C)CC(C)(C)c1ccc(OCCSC(=N)N)cc1` stands 7.82% (active).
Regarding `COc1ccc(N=N/N=c2\sc3cc(OC)ccc3n2C)cc1`, the growth was 83.6% (inactive).
Take `O=C(Oc1cccc2cccnc12)c1ccccc1`: the growth was 38.6% (inactive) and 95.2% (inactive).
Under `S=C(NCCNC(=S)[S][Sn]([c]1ccccc1)([c]1ccccc1)[c]1ccccc1)[S][Sn]([c]1ccccc1)([c]1ccccc1)[c]1ccccc1` stands -75.7% (active); under `C[N+](C)=c1ccc2nc3c(cc(NCCCNc4cc5oc6cc(=[N+](C)C)ccc-6nc5c5ccccc45)c4ccccc43)oc-2c1`, 46.2% (inactive); under `C[n+]1c(/C=C/c2ccc([N+](=O)[O-])cc2)ccc2ccccc21`, 103% (inactive).
Under `CCC(CCCN(CC)CCc1ccccc1)OC(=O)c1cc(OC)c(OC)c(OC)c1` (configuration not stated) stands 77.8% (inactive); under `O=C(/C=C\c1ccccc1)N1c2ccccc2CC1c1c[nH]c2ccccc12` (configuration not stated), 23.4% (inactive).
Under `OC(CNc1ccnc2cc(Cl)ccc12)CNc1ccnc2cc(Cl)ccc12` stands 9.13% (active); under `COC(=O)c1nc(=S)[nH]c(C(=O)OC)c1C(=O)c1ccccn1`, 51.5% (inactive); under `Cc1ccc(N=C=C(c2ccccc2)c2ccccc2)cc1`, 85.7% (inactive).
For `NC(=S)N/N=C/c1ccc(Cl)s1`, the growth is 89.8% (inactive).
On to `O=[N+]([O-])c1ccc2c(N=Nc3ccc4ccccc4c3O)c(O)cc(S(=O)(=O)O)c2c1`, for which the growth is 96.1% (inactive).
In the case of `CC(=Nc1ccc(N(C)C)cc1)c1ccccc1`, the growth is 39.6% (inactive).
On to `O=[N+]([O-])c1ccc(N=Nc2ccc(O)cc2O)cc1`, for which the growth is 27.4% (inactive).
Consider `CCC(CC)COC(=O)c1ccc(O)c(O)c1`, for which the growth was 43.6% (inactive).
Turning to `CCC(c1cccc(O)c1)C(CC)c1cccc(O)c1` (configuration not stated), the growth is 53.8% (inactive).
With `COC(=O)C(CSC(c1ccccc1)(c1ccccc1)c1ccccc1)NC(=O)C(CC(N)=O)NC(=O)OCc1ccccc1` (stereo not drawn) (Cbz-Asn-Cys(Trt)-OMe; configuration not given here) the figure was -0.975% (active).
With `CCC(=O)Sc1ccccc1C(=O)Nc1ccc(Cl)cc1` the figure was 45.1% (inactive); with `Nc1ncnc2c1ncn2C1OC(CO)C(O)C1O` (configuration not stated), 109% (inactive) and 9.96% (active) and 90.6% (inactive); with `Cc1ccc2c(ccc3c[n+]4c5ccccc5ccc4n32)c1`, -24.7% (active).
With `O=C(Nc1ccc(F)cc1)ON=C1CCCCC1` the figure was 79% [100 µM] (inactive); with `CC1=CC(O)C2CC1C2(C)C` (configuration not stated), 96% (inactive) and 106% (inactive); with `O=C(CC1(O)C(=O)Nc2c(Cl)ccc(Cl)c21)c1ccc(Cl)cc1Cl` (configuration not stated), 75.5% (inactive).
Regarding `O=C1N[C@H]2[C@H](CS[C@H]2CCCCC(=O)N(CCP(c2ccccc2)c2ccccc2)CCP(c2ccccc2)c2ccccc2)N1`, the growth is 74.8% (inactive).
For the compound `C=C(Cl)C(=NC(C)(C)C)Nc1ccccc1C`, the growth was 64% (inactive).
Under `Cc1ccnc(NC(c2ccccc2)c2ccc3cccnc3c2O)c1` (configuration not stated) stands 54.7% (inactive); under `Cc1cc2nc(CS)[nH]c2cc1C`, 74.3% (inactive); under `O=C(O)C1C2CC3C(OC(=O)C31)C2Br` (configuration not stated), 98.7% (inactive) and 96% (inactive).
For `Cc1ccnc2c1ccc1c(C)ccnc12`, the growth is 6.3% (active).
Take `COc1ccccc1/C=C\C(=O)c1ccccc1`: the growth is 81.9% (inactive).
